This passage reports growth results from PubChem BioAssay (NCI).

Compounds without any hit were thinned out: in the full panel of roughly 83,000, 20% have a hit.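 Assay: single dose, 48 h. Readout: percent growth (0 = no net growth; negative = cell death). Active: <10.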 A number with no mark means an inactive call. Activity calls are given as the source filed them.

The assay relates to HL-60(TB) leukemia. Nature of the assay: NCI-60 one-dose screen, 48 h (100 = growth as untreated, 0 = no growth, -100 = all killed). The settings on record: 10 µM unless noted.
Take `COC1=C(OC)C(=O)C=CC1=O`: the growth was 60.8%.

For the compound `c1ccc(-c2cc3n4c(-c5ccccc5)nn(-c5ccccc5)c4cnc-3n2)cc1`, the growth was 120%.

On to `COc1ccc(NC(N)=NCCCOc2ccc(F)cc2)cc1`, for which the growth is 87.7%.

Take `Cc1ccc2c(c1)C(C)Cc1c(N(C)C)ncnc1N2C` (stereo unspecified): the growth was -5.91% (active).

For `CC(C)(C)n1nc(C2CC2)c(Br)c1NC(=O)c1ccccc1F`, the growth was 104%.

Consider `COc1ccc(-c2ccc3c(N4CCOC[C@@H]4C)nc(N4CCOC[C@@H]4C)nc3n2)cc1CO`, for which the growth was 22.6%.

As to `N#Cc1ccc(-c2ccc(COc3ccc(CC4SC(=O)NC4=O)cc3)cc2)cc1` (stereo unspecified), the growth was 70.5%.

For the compound `CC(=O)Oc1ccc(OC(C)=O)c2ccccc12`, the growth was -17.4% (active).

For `COc1cc(C(=O)c2cnc(-c3cccc4[nH]ccc34)[nH]2)cc(OC)c1OC`, the growth was -28.6% (active).

On to `Cc1nc2sc(C(=O)Nc3cccc4ccccc34)c(N)c2cc1C(C)O` (stereo unspecified), for which the growth is -24.1% (active).

`Cc1cccnc1NC1OC(=O)c2ccccc21` (stereo unspecified): the growth was 100%.

On to `CC(=O)Nc1cc2c(cc1Cl)Cc1cc(Cl)ccc1-2`, for which the growth is 114%.

On to `CCc1c(C)c2ccc(OCC(=O)N=Nc3c(O)[nH]c4ccccc34)c(C)c2oc1=O`, for which the growth was -22.3% (active).

For `COc1ccc(-c2nn(-c3cccc(NC(=O)c4ccc5c(c4)OCCO5)c3)cc2-c2ccncc2)cc1Cl`, the growth is -2.93% (active).

Take `COc1ccc2nc3cc(Cl)ccc3c(NCCN)c2c1`: the growth was -51.5% (active).

`CC1=CCC(OC(=O)C(C)(C)CCC(O)(C(=O)OC2(C(C)C)CCC3(C)OC3C2)C(C)C)(C(C)C)CC1` (stereo unspecified): the growth was -43.1% (active).
